Here are results for 6 compounds from PubChem BioAssay (NCATS).

Inconclusive results are not listed. Unmarked numbers belong to inactive results. The source made the active and inactive calls. Calls come from the whole dose curve; as a rule, active = well fitted curve in the direction sought with a large enough effect; inconclusive = small, poorly fitted or top-dose-only effect, or another doubt; inactive = no such curve, though single readings can be large; an effect the other way counts as inactive or inconclusive.

Assay [1] concerns the target ATP-dependent 6-phosphofructokinase (Trypanosoma brucei brucei) (UniProt O15648). The experiment in a line: qHTS Assay to Find Inhibitors of T. brucei phosphofructokinase: hit validation (AID 492961).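 Note: luminescence reports ADP formed as PFK phosphorylates fructose-6-phosphate with ATP; % is set by controls: 0 for no effect and ±100 for the full control effect.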 The method in brief:
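Percent activity derived from corrected luminescence, normalized between 0x and 1x enzyme controls, then fitted to concentration-response curves. Conditions: 1.25 nM PFK, 0.1 mM ATP, 0.5 mM F6P, 45 min RT.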
On the technique in general: Quantitative high-throughput screening tests each substance at several concentrations.

In assay [2] the target is Luciferin 4-monooxygenase (Photinus pyralis) (UniProt P08659). The experiment in a line: Biochemical firefly luciferase enzyme assay for NPC (AID 624030).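 Note: purified P. pyralis luciferase at 10 nM with luciferin and ATP substrate; 0% = DMSO and -100% = full luciferase inhibition by PTC124 control; nearly all actives have a fitted effect of over 70% in size.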 The method in brief: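 Counter-screen for direct inhibition of the luciferase enzyme by approved-drug library compounds, run at 10 nM enzyme in 50 mM Tris acetate (final). Luminescence was read within 5 min of enzyme-buffer addition and normalized to PTC124 versus DMSO (0%).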
Chain of Luciferin 4-monooxygenase (Photinus pyralis) (P08659 whole entry, looked up): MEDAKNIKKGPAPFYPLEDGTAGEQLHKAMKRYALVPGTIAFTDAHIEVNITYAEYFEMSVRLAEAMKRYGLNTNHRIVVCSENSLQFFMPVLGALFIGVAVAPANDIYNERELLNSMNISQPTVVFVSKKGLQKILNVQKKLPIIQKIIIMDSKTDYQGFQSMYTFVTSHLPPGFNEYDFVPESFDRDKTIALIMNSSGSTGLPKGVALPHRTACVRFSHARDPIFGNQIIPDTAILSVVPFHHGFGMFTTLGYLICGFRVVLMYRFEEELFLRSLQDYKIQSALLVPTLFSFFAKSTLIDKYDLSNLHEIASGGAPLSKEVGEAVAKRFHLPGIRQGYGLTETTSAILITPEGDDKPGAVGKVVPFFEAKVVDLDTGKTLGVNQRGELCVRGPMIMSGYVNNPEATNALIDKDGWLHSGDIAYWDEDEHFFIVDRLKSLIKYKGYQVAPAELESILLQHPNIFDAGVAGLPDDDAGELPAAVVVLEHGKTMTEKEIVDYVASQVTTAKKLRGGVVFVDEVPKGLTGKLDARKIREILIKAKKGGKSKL

The nature of assay [3]: qHTS profiling for inhibitors of Plasmodium falciparum proliferation (AID 504749).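 For activity, negative = inhibition: 0% = DMSO vehicle and full inhibition = artemisinin control.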 For all read-outs here: nearly all actives have a fitted effect of over 60% in size. Note: potency is the fitted concentration of half-maximal effect. Particulars: P. falciparum in erythrocytes, SYBR Green DNA, 72 h; for activity, negative = inhibition: at 28.7 µM (top of the series). The method in brief:
(§1)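 Fluorescence of SYBR Green-bound parasite DNA, read at 485/535 nm, served as the growth measure. Infected erythrocytes were cultured with compound 72 h; artemisinin (0.29 uM) and DMSO wells defined the normalization range.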

Assay [4] deals with CP185. Described as above. Particulars: P. falciparum in erythrocytes, SYBR Green DNA, 72 h; series mostly up to 28.7 µM. The gist of the method: as §1
Assay [5] relates to CP192. Described as above. Particulars: P. falciparum in erythrocytes, SYBR Green DNA, 72 h; series mostly up to 28.7 µM. The method in brief:
as §1

Assay [6] deals with CP211. The assay is described as above. Particulars: P. falciparum in erythrocytes, SYBR Green DNA, 72 h; series mostly up to 28.7 µM. The method in brief:
as §1

Assay [7] has as its system CP238. The description is as above. Particulars: P. falciparum in erythrocytes, SYBR Green DNA, 72 h; series mostly up to 28.7 µM. The gist of the method:
as §1

In assay [8] the test system is CP252. The assay is described as above. Particulars: P. falciparum in erythrocytes, SYBR Green DNA, 72 h; series mostly up to 28.7 µM. The method in brief:
as §1

Assay [9] concerns CP262. Described as above. The settings on record: P. falciparum in erythrocytes, SYBR Green DNA, 72 h; series mostly up to 28.7 µM. The gist of the method: as §1
In assay [10] the test system is CP269. The description is as above. The settings on record: P. falciparum in erythrocytes, SYBR Green DNA, 72 h; series mostly up to 28.7 µM. The method in brief: as §1
For assay [11], the system named is CP286. The description is as above. The settings on record: P. falciparum in erythrocytes, SYBR Green DNA, 72 h; series mostly up to 28.7 µM. The gist of the method: as §1
Assay [12] concerns CP315. Described as above. The settings on record: P. falciparum in erythrocytes, SYBR Green DNA, 72 h; series mostly up to 28.7 µM. The gist of the method:
as §1

Assay [13] has as its system CP329. The assay is described as above. Particulars: P. falciparum in erythrocytes, SYBR Green DNA, 72 h; series mostly up to 28.7 µM. The method in brief:
as §1

Assay [14] concerns DFO2036. The assay is described as above. Particulars: P. falciparum in erythrocytes, SYBR Green DNA, 72 h; series mostly up to 28.7 µM. The method in brief:
as §1

Assay [15] concerns Dd2. The assay is described as above. The settings on record: P. falciparum in erythrocytes, SYBR Green DNA, 72 h; series mostly up to 28.7 µM. The method in brief: as §1
For assay [16], the system named is ECU. Described as above. Particulars: P. falciparum in erythrocytes, SYBR Green DNA, 72 h; series mostly up to 28.7 µM. The gist of the method:
as §1

Assay [17] has as its system N140. The assay is described as above. The settings on record: P. falciparum in erythrocytes, SYBR Green DNA, 72 h; series mostly up to 28.7 µM. The method in brief:
as §1

The test system of assay [18] is CP265. The assay is described as above. Particulars: P. falciparum in erythrocytes, SYBR Green DNA, 72 h; series mostly up to 28.7 µM. The method in brief:
as §1

Assay [19] relates to FAB9. The description is as above. Particulars: P. falciparum in erythrocytes, SYBR Green DNA, 72 h; series mostly up to 28.7 µM. The gist of the method:
as §1

Assay [20] concerns JCK. Described as above. Particulars: P. falciparum in erythrocytes, SYBR Green DNA, 72 h; series mostly up to 28.7 µM. The gist of the method: as §1

Chain of ATP-dependent 6-phosphofructokinase (Trypanosoma brucei brucei) (O15648 whole entry, looked up): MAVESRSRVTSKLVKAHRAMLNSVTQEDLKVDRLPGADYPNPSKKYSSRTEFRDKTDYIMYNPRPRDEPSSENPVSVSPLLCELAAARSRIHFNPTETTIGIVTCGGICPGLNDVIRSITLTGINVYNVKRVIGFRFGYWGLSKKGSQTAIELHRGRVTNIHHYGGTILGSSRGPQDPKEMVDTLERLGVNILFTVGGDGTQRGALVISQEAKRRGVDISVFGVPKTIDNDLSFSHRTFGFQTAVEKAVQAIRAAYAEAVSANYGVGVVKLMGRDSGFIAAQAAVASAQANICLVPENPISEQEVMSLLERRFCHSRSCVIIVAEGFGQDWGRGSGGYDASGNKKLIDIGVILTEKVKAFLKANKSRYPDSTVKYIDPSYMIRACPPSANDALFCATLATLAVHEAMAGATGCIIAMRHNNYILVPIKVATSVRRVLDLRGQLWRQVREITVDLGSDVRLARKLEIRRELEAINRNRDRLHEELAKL

For `C=C[C@@]1(C)C[C@H](OC(=O)CSC(C)(C)CNC(=O)[C@@H](N)C(C)C)[C@@]2(C)C(C)CC[C@@]3(CCC(=O)[C@@H]32)[C@H](C)[C@H]1O` (some centres undefined), the Potency entry in [1] and in assay [2] was “inactive” each time. For the same compound, the Potency in assay [3] (parasite line A) was 3.16 µM (active); in assay [3] (parasite line B) it was 1.41 µM (active); in assay [4], 1.41 µM (active); in assay [5] it was 3.38 µM (active); in assay [6], 0.675 µM (active); in assay [7], 5.01 µM (active). In addition, the Potency in assay [8] was 1.26 µM (active); in assay [9], 0.239 µM (active); in assay [10], 1.07 µM (active); in [11] it was 0.447 µM (active); in [12], 2.69 µM (active); in [13], 0.601 µM (active). The Potency in [14] was 0.631 µM (active); in assay [15] it was 0.282 µM (active); in [16], 4.47 µM (active); in assay [17] it was 1.41 µM (active).

With `CNC1C(O)C(OC2C(NC(=O)C(O)CN)CC(N)C(OC3OC(CN)C(O)C(O)C3O)C2O)OCC1(C)O` (centres undefined), the Potency entry in assay [1], in [2], in assay [4], in assay [5], in [6] and in assay [7] was “inactive” each time. In addition, the Potency entry in assay [8], in assay [18], in assay [10], in [11], in assay [12] and in [13] was “inactive” throughout. The Potency entry in assay [14], in [15], in assay [16], in [19], in assay [20] and in assay [17] was “inactive” each time. Besides, the activity, negative = inhibition in assay [3] (parasite line A) was 1.08%; in [3] (parasite line B), -10.1%.

Turning to `C[N+]12CCCC[C@@H]1CCC(=C(c1cccs1)c1cccs1)C2` (some centres undefined), the Potency result in assay [1], in [2] and in assay [9] was “inactive” in each case. The Potency in assay [3] (parasite line A) was 10 µM (active); in assay [3] (parasite line B) it was 12.6 µM (active); in assay [4] it was 8.91 µM (active); in assay [5], 10.7 µM (active); in [6], 13.5 µM (active); in assay [10], 13.5 µM (active). Moreover, the Potency in [11] is 6.31 µM (active); in [14] it was 10 µM (active); in assay [16], 1 µM (active); in [19] it was 11.2 µM (active); in assay [20], 10 µM (active); in assay [17], 12.6 µM (active).

Consider `C/C(=C(/CCO)SS/C(CCO)=C(\C)N(C=O)Cc1cnc(C)nc1N)N(C=O)Cc1cnc(C)nc1N`, for which the Potency entry in [1], in [2], in assay [4], in assay [5], in assay [6] and in assay [7] was “inactive” in each case. In addition, the Potency result in assay [8], in assay [9], in assay [18], in assay [10], in assay [11] and in assay [12] was “inactive” throughout. For the same compound, the Potency result in assay [13], in assay [14], in assay [15], in assay [16], in assay [19] and in assay [20] was “inactive” in each case. In assay [17], the Potency result was “inactive”. In addition, the figures for the activity, negative = inhibition in [3] (parasite line A) and in [3] (parasite line B) were -6.53% and -3.11%, respectively.

`CC[C@@]1(O)CC2CN(CCc3c([nH]c4ccccc34)[C@](C(=O)OC)(c3cc4c(cc3OC)N(C)C3[C@@](O)(C(=O)OC)C(OC(C)=O)[C@]5(CC)C=CCN6CC[C@@]43C65)C2)C1` (some centres undefined): the Potency result in [1] and in [2] was “inactive” throughout. In addition, the Potency in assay [3] (parasite line A) is 2.51 µM (active); in assay [3] (parasite line B) it was 1.12 µM (active); in assay [4], 2.24 µM (active); in assay [5], 3.38 µM (active); in assay [6] it was 2.69 µM (active); in [7], 3.16 µM (active). The Potency is 3.55 µM (active) in assay [8]; 1.69 µM (active) in assay [9]; 2.24 µM (active) in assay [18]; 3.01 µM (active) in assay [10]; 0.794 µM (active) in [11]; 3.38 µM (active) in [12]. The Potency in assay [13] was 3.01 µM (active); in [14] it was 0.891 µM (active); in [15], 0.355 µM (active); in assay [16] it was 2.51 µM (active); in [20], 6.31 µM (active); in assay [17], 3.55 µM (active).

As to `COc1cc(/C=C2\CCC/C(=C\c3ccc(O)c(OC)c3)C2=O)ccc1O`, the Potency entry in assay [1] and in assay [9] was “inactive” throughout. Besides, the Potency in assay [3] (parasite line A) was 11.2 µM (active); in assay [3] (parasite line B) it was 10 µM (active); in assay [4], 11.2 µM (active); in [6], 16.9 µM (active); in assay [7], 10 µM (active); in assay [18] it was 14.1 µM (active). Further, the Potency is 10.7 µM (active) in assay [10]; 19 µM (active) in assay [12]; 11.2 µM (active) in assay [14]; 11.2 µM (active) in assay [15]; 11.2 µM (active) in assay [16]; 10 µM (active) in [20]. In assay [17], the Potency was 11.2 µM (active).
